PubChem BioAssay (NCATS)
Records with an inconclusive call do not appear. Calls of active or inactive are those of the source. The call rests on the fitted dose curve; in most records, active means well fitted inhibition curve with a large enough effect; inconclusive means small, poorly fitted or top-dose-only effect; inactive means flat fitted curve, though single readings scatter.

Key:
Assay in all cases: qHTS profiling for inhibitors of Plasmodium falciparum proliferation (AID 504749); further: nearly all actives have a fitted effect of over 60% in size
Settings in all cases: P. falciparum in erythrocytes, SYBR Green DNA, 72 h; series mostly up to 28.7 µM
CP201 = test system: CP201
In short: (§1)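 Infected RBCs, 0.3% parasitemia/2.5% Hct final; cpd 72 h, 37 C, 5% CO2; lysis buffer with saponin/triton/SYBR Green I, o/n RT dark; FI 485/535; norm. to artemisinin (0.29 uM) and DMSO.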

CP203 = test system: CP203
In short: as §1

CP211 = test system: CP211
In short: as §1

CP215 = test system: CP215
In short: as §1

CP217 = test system: CP217
In short: as §1

CP237 = test system: CP237
In short: as §1

CP238 = test system: CP238
In short: as §1

CP247 = test system: CP247
In short: as §1

CP250 = test system: CP250
In short: as §1

CP252 = test system: CP252
In short: as §1

CP256 = test system: CP256
In short: as §1

CP260 = test system: CP260
In short: as §1

CP262 = test system: CP262
In short: as §1

CP265 = test system: CP265
In short: as §1

CP268 = test system: CP268
In short: as §1

CP269 = test system: CP269
In short: as §1

CP286 = test system: CP286
In short: as §1

CP291 = test system: CP291
In short: as §1

CP297 = test system: CP297
In short: as §1

CP266 = test system: CP266
In short: as §1

Measured: Potency
Potency means the concentration at half of the fitted maximal effect.

CCCCCCOC(=O)c1cccnc1
not listed: CP266
inactive: all other assays above

CC(/C=C/C=C(\C)C(=O)O[C@@H]1O[C@H](CO[C@@H]2O[C@H](CO)[C@@H](O)[C@H](O)[C@H]2O)[C@@H](O)[C@H](O)[C@H]1O)=C\C=C\C=C(C)\C=C\C=C(/C)C(=O)O[C@@H]1O[C@H](CO[C@@H]2O[C@H](CO)[C@@H](O)[C@H](O)[C@H]2O)[C@@H](O)[C@H](O)[C@H]1O
inactive: all assays above

NCC[C@H](O)C(=O)N[C@@H]1C[C@H](N)[C@@H](O[C@H]2O[C@H](CN)CC[C@H]2N)[C@H](O)[C@H]1O[C@H]1O[C@H](CO)[C@@H](O)[C@H](N)[C@H]1O
inactive: all assays above

CCC(O)c1ccccc1 (stereo not given)
not listed: CP266
inactive: all other assays above

OCC(O)CO
not listed: CP262
inactive: all other assays above

O=P(O)(O)CP(=O)(O)O
not listed: CP265 | CP268
inactive: all other assays above

NC(=O)Oc1ccc(Cc2ccccc2)cc1
not listed: CP291
inactive: all other assays above

F[Si-2](F)(F)(F)(F)F
not listed: CP262
inactive: all other assays above

CCCCC
not listed: CP262
inactive: all other assays above

NCCO/C=C/[C@H](N)C(=O)O
not listed: CP266
inactive: all other assays above

Cc1cccc(C)c1NC(=O)NC1=CCCN1C
not listed: CP266
inactive: all other assays above

COc1ccc2c(c1)OC(C)(C)C(c1ccccc1)C2c1ccc(OCCN2CCCC2)cc1 (stereo not given)
active: CP201 5.36 µM | CP203 12 µM | CP211 10.7 µM | CP215 9.53 µM | CP217 3.16 µM | CP237 3.98 µM | CP238 11.2 µM | CP247 2.51 µM | CP250 4.47 µM | CP252 3.98 µM | CP256 4.47 µM | CP260 3.98 µM | CP262 4.78 µM | CP265 3.98 µM | CP266 15.1 µM | CP269 5.36 µM | CP286 3.16 µM | CP291 6.01 µM | CP297 15.1 µM

CCN(CC)CCOc1ccccc1OC
inactive: all assays above

[O]=[Bi][O][Bi]=[O]
not listed: CP266
inactive: all other assays above

C=C1C(CCl)(CCl)C2(Cl)C(Cl)C(Cl)C1(Cl)C2(Cl)Cl (stereo not given)
active: CP201 13.5 µM | CP203 3.79 µM | CP211 12 µM | CP215 3.79 µM | CP217 3.16 µM | CP237 3.16 µM | CP238 3.16 µM | CP247 3.16 µM | CP250 1.12 µM | CP252 3.16 µM | CP256 3.55 µM | CP260 3.55 µM | CP262 4.78 µM | CP265 3.55 µM | CP268 4.26 µM | CP269 4.26 µM | CP286 3.55 µM | CP291 4.26 µM | CP297 3.79 µM

CC(O)CN(C)C (stereo not given)
not listed: CP266
inactive: all other assays above

CO[C@H]1C[C@@H]2CC[C@@H](C)[C@@](O)(O2)C(=O)C(=O)N2CCCC[C@H]2C(=O)O[C@H]([C@H](C)C[C@@H]2CC[C@@H](OC(=O)C(C)(CO)CO)[C@H](OC)C2)CC(=O)[C@H](C)/C=C(\C)[C@@H](O)[C@@H](OC)C(=O)[C@H](C)C[C@H](C)/C=C/C=C/C=C/1C
not listed: CP266
inactive: all other assays above

CC1=C(/C=C/C(C)=C/C=C/C(C)=C/C(=O)Oc2c(C)c(C)c3c(c2C)CC[C@@](C)(CCC[C@H](C)CCC[C@H](C)CCCC(C)C)O3)C(C)(C)CCC1
not listed: CP266
inactive: all other assays above

Nc1ncnc2c1ncn2[C@H]1CC[C@@H](CO)O1
inactive: all assays above

S=C=Nc1ccc(N=C=S)cc1
not listed: CP266
inactive: all other assays above

FC(F)OC(Cl)C(F)(F)F (stereo not given)
not listed: CP268
inactive: all other assays above

CC1(O)CCC(C(C)(C)O)CC1 (stereo not given)
inactive: all assays above

NC(=O)CC[C@@H]1NC(=O)[C@H](Cc2ccccc2)NC(=O)[C@H](Cc2ccc(O)cc2)NC(=O)[C@@H](N)CSSC[C@@H](C(=O)N2CCC[C@H]2C(=O)N[C@@H](CCCN=C(N)N)C(=O)NCC(N)=O)NC(=O)[C@H](CC(N)=O)NC1=O
active: CP260 2.24 µM
not listed: CP265
inactive: all other assays above

O=C(O)c1cc(N=Nc2ccc(O)c(C(=O)O)c2)ccc1O
not listed: CP286
inactive: all other assays above

O=C(NCCNCC(O)COc1ccc(O)cc1)N1CCOCC1 (stereo not given)
inactive: all assays above

C(=C\c1ccncc1)/c1ccccc1
not listed: CP262 | CP291
inactive: all other assays above

O=C(O)[C@H]1C(=CCO)O[C@H]2CC(=O)N12
not listed: CP266
inactive: all other assays above

CC(C)(Oc1ccc(C2CCCc3ccccc32)cc1)C(=O)O (stereo not given)
not listed: CP266
inactive: all other assays above

O=C(O)CCCC/C=C(\c1ccccc1)c1cccnc1
not listed: CP297 | CP266
inactive: all other assays above

Cc1cccc(C)c1NC(=O)C1CCCCN1C (stereo not given)
not listed: CP297 | CP266
inactive: all other assays above

Oc1ccc(Cl)c2c1CCC2
not listed: CP297 | CP266
inactive: all other assays above

Cc1ccc(S(=O)(=O)O)cc1C
not listed: CP266
inactive: all other assays above

O=C(O)[C@H]1CN(C/C=C/P(=O)(O)O)CCN1
inactive: all assays above

O=C1[O][Bi][O]c2ccccc21
not listed: CP266
inactive: all other assays above

O=S(=O)(O)CC(S)CS (stereo not given)
inactive: all assays above

Cc1ccc(S(=O)(=O)NCl)cc1
inactive: all assays above

FC(F)(F)COCC(F)(F)F
not listed: CP266
inactive: all other assays above

CCCCCc1ccc(C)cc1O
not listed: CP247
inactive: all other assays above

Cc1ncc(COP(=O)(O)O)c(CN)c1O
not listed: CP247
inactive: all other assays above

CC(C)OC(=O)Nc1ccc2nc(-c3cscn3)[nH]c2c1
not listed: CP247 | CP269 | CP291 | CP297 | CP266
inactive: all other assays above
